Laboratory results: PubChem BioAssay AID2284388 (EPA ToxCast)
Records with an inconclusive call do not appear. Activity calls are given as the source filed them. Rule for the calls: active = hit-call score of the fitted dose curve at least 0.9, where 1 is the maximum; inconclusive = response in the unintended direction; inactive = score below 0.9.

biological target: human Retinoid X Receptor beta (RXRb) Agonism, RXRB (gene 6257) (UniProt P28702); assay: ERF_TW_NR_COA_hRXRB: Eurofins (ERF) Nuclear Receptor (NR) Functional Coactivator Assay for human Retinoid X Receptor beta (RXRb) Agonism
Protocol: ERF_TW_NR_COA_hRXRB is a biochemical, single-readout assay that uses extracted gene-proteins in a cell-free assay. Measurements were taken 0.5 hours after chemical dosing in a 96-well plate. See RXRbeta Human Retinoid X NHR Functional Agonist Coactivator Assay, Panlabs.ERF_TW_NR_COA_hRXRB is an assay component calculated from the ERF_TW_NR_COA_hRXRB assay. It is designed to measure FRET using a type of binding reporter as detected by fluorescence intensity of fluorobexarotene with fluorimetry technology.Data from the assay component ERF_TW_NR_COA_hRXRB was analyzed at the assay endpoint, ERF_TW_NR_COA_hRXRB, in the positive analysis fitting direction relative to DMSO as the negative control and baseline of activity. Using a type of binding reporter, gain-of-signal activity can be used to understand changes in binding as they relate to gene RXRB. To generalize the intended target to other relatable targets, this assay endpoint is annotated to the nuclear receptor intended target family, where the subfamily is non-steroidal.
Test compound and/or vehicle is incubated with the 2 nM retinoid X receptor beta (RXRbeta)-LBD and coactivator peptide for 30 minutes at RT. Determination of the amount of complex formed is read spectrofluorimetrically (excitation: 337 nm, emission: 520/490 nm). Test compound-induced increase fluorescence by 50 percent or more (>/=50%) relative to the 10 uM fluorobexarotene response indicates possible RXRbeta receptor agonist activity.

Sequence of human Retinoid X Receptor beta (RXRb) Agonism, RXRB (gene 6257) (P28702 whole entry, looked up): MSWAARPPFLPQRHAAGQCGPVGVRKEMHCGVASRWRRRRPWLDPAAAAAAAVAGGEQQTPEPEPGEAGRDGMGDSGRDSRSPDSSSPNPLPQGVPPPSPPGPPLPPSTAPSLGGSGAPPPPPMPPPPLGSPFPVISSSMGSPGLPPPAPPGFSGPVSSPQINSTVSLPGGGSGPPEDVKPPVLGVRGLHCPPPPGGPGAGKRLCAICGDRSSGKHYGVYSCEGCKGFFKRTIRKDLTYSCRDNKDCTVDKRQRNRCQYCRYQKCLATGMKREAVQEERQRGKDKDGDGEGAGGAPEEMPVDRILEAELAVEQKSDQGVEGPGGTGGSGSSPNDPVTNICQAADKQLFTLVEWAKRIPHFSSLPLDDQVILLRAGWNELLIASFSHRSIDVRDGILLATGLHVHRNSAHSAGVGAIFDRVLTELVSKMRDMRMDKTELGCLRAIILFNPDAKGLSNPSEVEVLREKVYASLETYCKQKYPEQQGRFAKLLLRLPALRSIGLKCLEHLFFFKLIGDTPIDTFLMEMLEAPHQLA

Row | SMILES | outcome | AC50
1 | CN(c1nccc(=O)[nH]1)C1CCN(c2nc3ccccc3n2Cc2ccc(F)cc2)CC1 | inactive | –
2 | O=S(=O)(O)C(F)(F)C(F)(F)C(F)(F)C(F)(F)C(F)(F)C(F)(F)C(F)(F)C(F)(F)F | inactive | –
3 | ClC1=C(Cl)[C@]2(Cl)[C@@H]3[C@@H]4C[C@@H]([C@H]5O[C@@H]45)[C@@H]3[C@@]1(Cl)C2(Cl)Cl | inactive | –
4 | CCCc1c(OCCCOc2ccc(OCC(=O)O)cc2)ccc(C(C)=O)c1O | inactive | –
5 | OCCCC(F)(F)C(F)(F)C(F)(F)C(F)(F)C(F)(F)C(F)(F)C(F)(F)F | inactive | –
6 | CC1(C)CCC(C)(C)c2cc(C(=O)Nc3ccc(C(=O)O)cc3)ccc21 | inactive | –
7 | Cc1ccc2cc3c(ccc4ccccc43)c3c2c1CC3 | inactive | –
8 | ClC1=C(Cl)[C@]2(Cl)[C@@H]3[C@H]4C[C@H]([C@@H]5O[C@H]45)[C@@H]3[C@@]1(Cl)C2(Cl)Cl | inactive | –
9 | C/C(=C\c1ccc(C(=O)O)cc1)c1ccc2c(c1)C(C)(C)CCC2(C)C | inactive | –
10 | O=C(O)C(F)(F)C(F)(F)C(F)(F)C(F)(F)C(F)(F)C(F)(F)C(F)(F)C(F)(F)Cl | inactive | –
11 | O=C(O)C(F)(F)OC(F)(F)C(F)(F)OC(F)(F)C(F)(F)OC(F)(F)C(F)(F)C(F)(F)C(F)(F)F | inactive | –
12 | O=C(O)C(F)(F)C(F)(F)C(F)(F)OC(F)(C(F)(F)F)C(F)(F)F | inactive | –
13 | CC(=O)c1cc(C(C)(C)C)cc2c1CCC2(C)C | – | 14.5 µM (active)
